According to PubChem BioAssay AID1259343 (VanderVen Lab, College of Veterinary Medicine, Cornell …, 2017):
About 2,900 (47%) of roughly 6,200 compounds were called active. The set was probably picked from earlier hits. The list shows a part of the results. Values without a mark were called inactive. Cut-off read from the data, not from the text of the source: active = inhibition above about 50%; inactive = the rest.

Assay: Mycobacterium tuberculosis growth inhibition, primary screen (AID 1259343)
Conditions: inhibition: at 10 µM, active compounds read high; outcome: 10 uM

SMILES | inhibition
NC(=O)COc1ccc(C(=O)N2CCc3sccc3C2)cc1 | 67% (active)
CC(C(=O)Nc1ccc(C#N)cc1)N1CC=C(c2ccccc2)CC1 (stereo not given) | 49.1%
CSc1ncc(CNCCc2cccc(Cl)c2)c(N2CCCC(C)C2)n1 (stereo not given) | 18%
Cc1ccc(-c2noc(COc3ccc(C(C)C)cc3)n2)cc1 | 95.7% (active)
Cn1nc(C(C)(C)C)cc1NC(=O)c1ccc(C(F)(F)F)cc1 | 21.5%
CCC(CC)C(NC[c-]1[c-][c-][c-][c-]1)c1ccccc1.[Fe].[c-]1[c-][c-][cH-][c-]1 (stereo not given) | 36.6%
NC(Cc1ccc(C(F)(F)F)cc1)c1csc(Nc2nccc(C(F)(F)F)n2)n1 (stereo not given) | 94.8% (active)
CC1CCC(NC(=O)CSc2nnc(C(C)C)o2)CC1 (stereo not given) | 32.9%
CC1CC1c1ccc(CCC(=O)Nc2ccccn2)o1 (stereo not given) | 48.8%
O=C(CCl)N1CCN(Cc2ccc(Cl)s2)CC1 | -19.9%
Nc1cc(Cl)ccc1Oc1ccc(Cl)cc1 | -29.7%
O=C1CC(c2ccc(O)cc2)Oc2ccccc21 (stereo not given) | 72.9% (active)
CC(C)NC(=O)CCC1CCCCC1 | 103% (active)
O=C(Cc1cc(-c2cc3ccccc3o2)on1)NCCCN1CCOCC1 | 20.8%
CCC(=NNc1ccnc2cc(Cl)ccc12)c1ccccc1 | 93.9% (active)
c1cc2c(s1)CCN(Cc1nc(-c3ccc4c(c3)OCO4)no1)C2 | 22.1%
O=S(=O)(Nc1c(F)cccc1F)c1cccc(Br)c1 | 4.09%
CCCn1c(=O)c2c(nc3n2CCCN3Cc2ccccc2)n(C)c1=O | 33.4%
Fc1ccc(NN=Cc2ccccn2)c(F)c1 | 103% (active)
CCS(=O)(=O)N1CCc2cc(-c3csc(-c4ccc(O)cc4)n3)ccc21 | 11.5%
Fc1ccc(Nc2ccc3ccccc3n2)cc1Cl | 22.7%
Cc1ccc(-c2noc(CSc3ncccn3)n2)cc1 | 42.6%
Cc1nc(COc2ccccc2C(=O)Nc2ccc(Cl)cc2C)cs1 | -36.5%
CCOC(=O)C1=C(O)/C(=C\c2cccc(C)n2)SC1=Nc1cccc(F)c1 | -12.2%
Nc1nccnc1C(=O)NCCSCc1ccsc1 | -5.01%
CC(=O)[C@H]1CCC2C3CCC4=CC(=O)CC[C@]4(C)C3CC[C@@]21C (stereo not given in full) | 49.6%
Fc1c(F)c(F)c(N2CCNCC2)c(F)c1F | -14.9%

SMILES | inhibition
C[C@@H]1[C@H]2C[C@@H](C[C@H]1NC(=O)c1ccc(Nc3cccc(C(F)(F)F)c3)nc1)C2(C)C | 6.48%
CCCCC/C=C\C/C=C\C/C=C\CCCCC(=O)N1CCN(Cc2cc(=O)c(OCc3cccc(F)c3)co2)CC1 | 16.1%
Cc1cc(NC(=O)C23CC4CC(CC(C4)C2)C3)n(-c2nc3c(c(=O)[nH]2)CCC3)n1 | 101% (active)
N#Cc1cnc(N(Cc2cccc(O)c2)CC2CC2)c(Cl)c1 | -4.43%
O=C(Nc1cccc(-c2cccc(Cl)c2)c1)C1CCN(C(=O)c2csnn2)CC1 | -4.87%
COc1cc(NC(=O)CN2CCC(n3ccnc3)C2)ccc1Cl (stereo not given) | 85.6% (active)
CSc1nc(N2CCCC2)c2cnn(CCNC(=O)c3cccs3)c2n1 | 9.6%
CSc1nc2c(c(=O)n(C)c(=O)n2C)n1CCCc1ccccc1 | 28.2%
CCC(C)(C)c1ccc(Oc2ccc(N)cc2)cc1 | 21.9%
Cc1cc(=O)[nH]c(-n2nc(C3CC3)cc2NC(=O)c2ccccc2Cl)n1 | 101% (active)
COc1cccc(-c2noc(CSc3ncnc4sccc34)n2)c1 | 98.8% (active)
COc1ccc(Br)cc1S(=O)(=O)Oc1ccc2ccccc2c1 | 95.9% (active)
O=C1c2ccccc2S(=O)(=O)N1Cc1ccccc1Oc1ccccc1 | 8.36%
O=C(NCc1ccoc1)N1CCN(Cc2ccc(Cl)s2)CC1 | 2.21%
CC(=NNc1nc(C)cc(C)n1)c1cc2c(ccc3ccccc32)o1 | 16.4%
Cc1ccc(C=NNC(=S)NCCCN2CCOCC2)s1 | 102% (active)
CN(C1CCCCC1)S(=O)(=O)c1ccc(Br)cc1Cl | -4.67%
O=C(Nc1cccc(-c2cccc(Cl)c2)c1)C1CCN(C(=O)C2CC=CCC2)CC1 (stereo not given) | 81.6% (active)
c1ccc2c(CCNc3ccc(Nc4ccncc4)cc3)c[nH]c2c1 | 72.8% (active)
CN1CCc2c(sc(NC(=O)c3ccc(F)cc3)c2-c2nc3ccccc3s2)C1 | 31.8%
CCCCc1noc(CNc2cc(C(=O)NCC(F)(F)F)ccc2C)n1 | 46.7%
CCOc1ccccc1N=Cc1c(C)c(C#N)c2[nH]c3ccccc3n2c1=O | 1.57%
Cc1ccc(C)c(-n2nnnc2SCCCC(=O)c2cccs2)c1 | -43%
COc1ccc(C(C)Nc2ccc(C#N)cn2)cc1F (stereo not given) | 94.3% (active)
COc1ccc(CN2CCN(C(c3ccc(F)cc3)c3ccc(F)cc3)CC2)c(OC)c1OC | 29.5%
O=C(C=Cc1cccs1)N1CCN(Cc2nc3ccccc3s2)CC1 | 67.3% (active)
Cc1ccc(C2=NC(=Cc3ccco3)C(=O)O2)cc1C | -7.96%

SMILES | inhibition
Cc1nc(CNc2ccc3c(c2)CCN3C(=O)OC(C)(C)C)cs1 | 29.2%
COc1cccc(C=NNc2nc(-c3ccccc3)c(C)s2)c1OC | 91.8% (active)
N#CC(C#N)=C1C=C2C=C(N3CCCCC3)CCC2CC1 (stereo not given) | 49%
Cc1cccc(C2(O)CCN(C(=O)CCc3ccccc3)CC2)c1C | 75.2% (active)
Cc1cc(C(=O)NC(C)Cc2ccc(Br)cc2)on1 (stereo not given) | 55.5% (active)
O=C(CCc1n[nH]c(=S)[nH]c1=O)NCc1cccc(C(F)(F)F)c1 | -13.8%
C=CCN=c1scc(-c2ccc(OC(F)F)cc2)n1N=C(C)c1ccc2c(c1)OCCO2 | 87% (active)
CC1(C)CN=c2s/c(=C\c3ccc(Cl)cc3)c(=O)n2C1 | 31.2%
O=C(Nc1ccc(Oc2cccnc2)cc1)C1CCN(Cc2cc(Cl)ccc2O)CC1 | 77.8% (active)
CC(C)Cc1noc(-c2ccc(-c3ccc4c(c3)OCCO4)nc2)n1 | 3.86%
Cc1cccc(CN2CCC(C(=O)Nc3cccc(-c4cccc(F)c4)c3)CC2)n1 | 76.4% (active)
Cc1cc(C)cc(-c2nn(CN3CCOCC3(C)C)c(=S)o2)c1 | -38.7%
O=C(CN1CCCCCC1)Nc1ccc(C(F)(F)F)cc1 | 71.2% (active)
O=[N+]([O-])c1ccc(NS(=O)(=O)Cc2ccccc2)cc1 | 73.9% (active)
Fc1ccccc1-c1nnc(SCc2cccc3ccccc23)o1 | 85.9% (active)
N#CC(C#N)=NNc1ccc(F)cc1 | 91.2% (active)
O=C(Nc1ncc(Cl)s1)C1CC1c1ccco1 (stereo not given) | 86.5% (active)
CC1(C(=O)Nc2nc(-c3cccc(Cl)c3)ns2)CCOCC1 | 89.4% (active)
Cn1cccc1C1CCCCCN1C(=O)c1ccc(NC2CC2)nc1 (stereo not given) | -11.4%
c1ccc(COc2ccc3c(C4CC4)noc3n2)cc1 | 76.3% (active)
O=C(NN=C1C(=O)c2cccc3cccc1c23)NC1CCCCC1 | -1.18%
Cc1nn(C(=O)C(C)N2C(=O)c3ccccc3C2=O)c(C)c1Br (stereo not given) | 14.3%
NC(Cc1ccc(F)cc1)c1csc(Nc2cc(Oc3ccccc3)ncn2)n1 (stereo not given) | 54.2% (active)
CCNC(=O)c1ccccc1OCc1cccc(Br)c1 | 19.8%
c1ccc(-n2nnnc2SCCNc2nc3ccccc3[nH]2)cc1 | 42.9%
Nc1c(C=C2C=C([N+](=O)[O-])C=C(Br)C2=O)c(=O)nc2sc(-c3ccccc3)nn12 | 45.7%
Fc1ccccc1-c1noc2nc(OCc3ccccn3)ccc12 | 90.2% (active)

SMILES | inhibition
Cc1ccc(Cc2nc(N3CCNCC3)c3c(C)nn(-c4ccccc4)c3n2)cc1 | 92.7% (active)
Cc1c2ccccc2[nH]c2c1oc1cc(=O)ccc12 | 97.4% (active)
COc1cccc(Oc2ncc(C(N)=O)cc2Cl)c1 | 68.9% (active)
Cc1nc(-c2ccc(NC(=O)C3CCOCC3)cc2)co1 | 88.5% (active)
O=C(CCl)Nc1ncc(Cc2ccccc2)s1 | -18.1%
CCCCCCSc1nnc2[nH]c(=O)cc(N)n12 | inactive
CSc1nnc(COc2ccccc2Cl)n1C1CC1 | 1.97%
O=C(Nc1ccc(Oc2ccccc2)nc1)C1CCN(C(=O)c2cccs2)CC1 | 77.1% (active)
FC(F)(F)C1CCCN(c2nsc3ccccc23)C1 (stereo not given) | 101% (active)
CCC(O)c1ccc(OCCCC(C)(C)C#N)cc1 (stereo not given) | 90.6% (active)
NC(=S)COc1ccccc1 | 65.4% (active)
CC(C)CCn1c(N2CCCCC2)nc2c1c(=O)n(C)c(=O)n2C | -32.3%
C=CCN1C(=O)C(=O)N(CC(=O)c2cc(C)n(CCCOC)c2C)C1=O | -11.2%
Cc1ccc(-n2cc(-c3ccccc3)c3c(NCCCO)ncnc32)cc1Cl | inactive
CC[C@@H](C(=O)[C@@H](C)[C@@H](O)[C@H](C)[C@@H]1O[C@@H]([C@@H](CC)C(=O)O)CC[C@@H]1C)[C@H]1OC2(C=C[C@@H](O)[C@]3(CC[C@@](C)([C@H]4CC[C@](O)(CC)[C@H](C)O4)O3)O2)[C@H](C)C[C@@H]1C (stereo not given in full) | 100% (active)
CCc1ccc(CNC(=O)c2cc(F)ccc2Br)s1 | 59.5% (active)
c1ccc(CCNc2nc(-c3ccco3)nc3ccccc23)cc1 | 8.49%
S=C(NCc1ccco1)N1CCC2CCCCC2C1 (stereo not given) | 86.6% (active)
O=C(COC1CCCCC1)Nc1ccc(-c2nccs2)cc1 | -7.41%
COc1cccc(Nc2nc(C(N)Cc3ccc(Cl)cc3)cs2)n1 (stereo not given) | 80.4% (active)
NC(=NC1C2CC3CC(C2)CC1C3)Nc1ccc(I)cc1 (stereo not given) | 42.8%
COc1ccc(C(=O)C=Cc2ccc(Br)cc2F)c(OC)c1 | -5.68%
Fc1ccc2c(c1)C(=NNc1nc3ccccc3s1)CCS2 | -16.9%
Cn1c(=S)[nH]c2c(-c3ccccc3)csc2c1=O | 20.9%
